# Screening results (PubChem BioAssay)
# Hits are enriched below; roughly 3.5% of the tested compounds scored in any of these assays.
# TROY signal inh: inhibitors of TROY-dependent NF-kB signaling | 0.98% of 360,000 active | inhibition, % at 10 µM | AID 1347056 | Q293 LMP1-TROYcd NF-kB luciferase reporter, 4 h;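 active means compounds whose plate-normalised and pattern-corrected inhibition of the luciferase reporter signal at the single screening dose is 50% or more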
# HSP90 refold inh: inhibitors of HSP90 luciferase refolding in rabbit reticulocyte lysate; luciferase refolding luminescence, 3 h; inhibition, % at 5.6 µM; 0.91% of 290,000 active; AID 1789;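 active means inhibition above the screen-wide mean plus 3 SD, computed separately per campaign, cut at about 16% in these data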;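 further: 0% = DMSO wells and 100% = 60 µM geldanamycin wells; inhibitors lower the luminescence because luciferase stays unfolded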
# TWEAK Fn14 block: TWEAK-Fn14 signaling inhibition | TWEAK-stimulated Fn14 reporter cells, luciferase luminescence, 8 h | inhibition, % at 10 µM | 2% of 360,000 active; in the data active means inhibition above about 50%
# TRAIL sens C8: caspase-8 TRAIL sensitization. AID 624354. 1% of 360,000 active. NB7+C8 cells + TRAIL, ATPlite viability luminescence. inhibition (viability loss, TRAIL sensitization), % at 10 µM;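 active means compounds causing at least 50% loss of cell viability in the single-dose screen, relative to plate controls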
# PPC-1+TRAIL kill: PPC-1 cancer cell killing with TRAIL present; cell killing (% activity), % at 4 µM or 5 µM; PPC-1 cells + TRAIL, ATPLite viability luminescence; AID 1443; 0.41% of 220,000 active;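 active means cell killing above 50% in the first pass at 4 µM, then a duplicate retest at 5 µM averaging 50% or more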;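 further: plate controls were cells with TRAIL plus DMSO for no effect and medium-only wells lacking cells for full effect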
# Platelet DG rel: platelet dense granule release activity. human platelet-rich plasma, SFLLRN dense granule ATP release, luminescence. inhibition, %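 (compounds screened at 7.5 µM in platelet-rich plasma)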. 0.22% of 300,000 active;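 active means mean replicate score, as percent of positive control, at or above 50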
# HSP90 inh confirm: HSP90 inhibition, confirmation assay. shares compounds with HSP90 refold inh. rabbit reticulocyte lysate, luciferase refolding luminescence, 3 h. 64% of 2,300 active. inhibition, % at 5.9 µM; in the data active means inhibition above about 18%;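 further: 0% = vehicle wells and 100% = reference inhibitor wells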
# FLuc counter: counter-screen for HSP90 inhibitors: inhibitors of firefly luciferase; shares compounds with HSP90 refold inh; purified native firefly luciferase, luminescence; inhibition, % at 5.9 µM; 48% of 2,300 active;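 active means inhibition above the mean inhibition of all tested sample wells plus 3 SD, cut at about 10% in these data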;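 further: 0% = DMSO with luciferase and 100% = wells lacking luciferase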
# Target sequence (P08659 whole entry, looked up): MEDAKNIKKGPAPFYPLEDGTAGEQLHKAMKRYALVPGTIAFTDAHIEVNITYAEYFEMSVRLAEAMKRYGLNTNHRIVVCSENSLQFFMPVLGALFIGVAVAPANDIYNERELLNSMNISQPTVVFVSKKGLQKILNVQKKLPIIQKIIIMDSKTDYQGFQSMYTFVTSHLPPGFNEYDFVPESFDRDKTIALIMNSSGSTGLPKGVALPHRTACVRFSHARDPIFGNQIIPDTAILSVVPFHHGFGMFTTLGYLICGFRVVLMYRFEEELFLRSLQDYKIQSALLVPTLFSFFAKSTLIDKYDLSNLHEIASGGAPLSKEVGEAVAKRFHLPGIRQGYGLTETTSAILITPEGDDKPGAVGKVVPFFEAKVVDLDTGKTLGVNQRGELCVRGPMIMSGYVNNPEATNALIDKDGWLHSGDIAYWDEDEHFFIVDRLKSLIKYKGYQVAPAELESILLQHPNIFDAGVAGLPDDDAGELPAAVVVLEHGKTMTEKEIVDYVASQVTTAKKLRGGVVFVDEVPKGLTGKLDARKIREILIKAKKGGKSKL
# * marks the source's active call; other numbers are inactive results; ? = inconclusive; · = not tested or not shown.
SMILES,TROY signal inh,HSP90 refold inh,TWEAK Fn14 block,TRAIL sens C8,PPC-1+TRAIL kill,Platelet DG rel,HSP90 inh confirm,FLuc counter
Cc1cccc(NC(=O)c2ccc3c(c2)OCCO3)c1,3,34*,36,87*,·,?,48*,36*
O=C(O)c1ccccc1NC(=O)c1cc2ccccc2oc1=O,19,23*,20,4,·,-2,2,-6
CCC(C)Sc1ccc(-c2nc3cnccn3c2NC2CCCCC2)cc1 (stereo not drawn),-50,·,-28,18,·,0,·,·
C[n+]1cccc2c(Br)ccc([O-])c21,-7,19*,-6,-1,4,4,3,-2
O=C(Nc1cccc(O)c1)c1noc2c1CCCCC2,59*,60*,81*,60*,-2,64*,69*,57*
O=C1c2cccc3cccc(c23)C(=O)N1c1nccs1,-22,-4,5,2,13,-4,·,·
O=C(O)c1cc(N/N=C/c2ccc3c(c2)OCO3)ccc1Cl,-60,47*,20,-3,17,14,83*,54*
Fc1ccc(C2Nc3cccc4cccc(c34)N2)cc1,1,1,4,13,·,-2,·,·
Cc1c(C(=O)O)cccc1-c1ccc(/C=N/n2cnnc2)o1,-51,18*,-16,-1,·,6,20*,8
COc1ccc(S(=O)(=O)NC2(C(F)(F)F)NC(=O)N(CCc3ccccc3)C2=O)cc1 (stereo not drawn),1,-3,-8,-15,·,-5,·,·
COc1ccc(-c2cc(=O)[nH][nH]2)cc1,-46,34*,-6,-6,0,2,-4,-12
Cc1nc(NC(=O)c2ccccc2)sc1-c1csc(NCCc2ccccc2)n1,-38,42*,54*,3,-6,-6,19*,-7
CCOc1ccc(OCc2ccc(C(=O)O)o2)cc1,-49,90*,52*,4,-20,1,92*,60*
Cc1sc(NC(=O)Cc2ccc3c(c2)OCO3)nc1-c1ccc2c(c1)CCN2C(=O)c1ccc(F)cc1,-8,-1,1,34,-19,-4,·,·
O=C(NC(=S)Nn1cnnc1)c1ccccc1Cl,10,9,-8,0,18,8,·,·
Cc1c(NC(=O)c2ccc(-c3ccccc3)cc2)cccc1C(=O)O,-50,75*,35,6,13,16,81*,63*
COc1ccc(C(=O)O)cc1S(=O)(=O)N1CCN(c2ccccn2)CC1,-17,17*,20,-1,·,1,-7,-13
CCOc1ccc(N2C(=O)CC(NCCNc3ccc([N+](=O)[O-])cn3)C2=O)cc1 (stereo not drawn),0,24*,7,-3,-4,8,-8,-10
Cc1nc(NC(=O)c2ccccc2)sc1-c1csc(N)n1,-43,61*,30,6,16,4,11,-24
COc1ccc(CCN(C)C(=O)CNC(=O)c2ccc3c(c2)OCO3)cc1OC,0,-6,-4,9,·,-9,·,·
CCOC(=O)c1[nH]c2ccc(F)cc2c1NC(=O)c1ccccc1C(=O)O,-3,3,-10,16,·,4,·,·
Oc1ccccc1C1NN=C(c2ccccc2)S1 (stereo not drawn),-21,24*,56*,70*,·,15,33*,18*
CN1C(=O)C2(NC(=O)c3ccccc3N2C)c2ccccc21 (stereo not drawn),-6,4,13,9,13,0,·,·
COc1cccc(NC(=O)c2cc3ccccc3o/c2=N\O)c1,23,48*,78*,55*,·,8,66*,63*
N#CC1=C(N)Oc2n[nH]c(-c3ccncc3)c2C1c1ccsc1 (stereo not drawn),-3,17*,22,-5,19,1,-1,-7
SMILES,TROY signal inh,HSP90 refold inh,TWEAK Fn14 block,TRAIL sens C8,PPC-1+TRAIL kill,Platelet DG rel,HSP90 inh confirm,FLuc counter
CC1=C(C(=O)N2CCOCC2)CC(CC(=O)NCc2cccc3ccccc23)C(=O)N1Cc1ccc(C(C)(C)C)cc1 (stereo not drawn),7,·,15,11,·,·,·,·
Cc1sc(NC(=O)c2cccs2)nc1-c1ccccc1,-6,0,41,9,-1,0,·,·
COC(=O)[C@H](C)N(Cc1ccc(Cl)c(Cl)c1)S(=O)(=O)CCN1CCN(c2ccccc2)CC1,22,·,43,4,·,·,·,·
Cc1ccc(NC(=O)c2ccc3c(c2)OCCO3)cc1C,47,42*,85*,76*,·,25,68*,61*
Cn1c(=O)c2ccccc2n(Cc2ccccc2Cl)c1=O,7,28*,-60,7,·,3,1,1
Cc1cc(/C=C2\SC(=O)N(C)C2=O)c(C)n1-c1ccc(O)cc1,18,48*,87*,27,·,0,64*,63*
CC1(c2nc3ccccc3[nH]2)CCC(=O)N1Cc1ccc(F)cc1 (stereo not drawn),-4,·,3,-12,·,·,·,·
O=C(N/N=C/c1cccnc1)C1CC1(c1ccccc1)c1ccccc1 (stereo not drawn),4,-2,-4,1,·,3,·,·
Cc1ccc2nc(-c3sc4nc(C)cc(C)c4c3N)[nH]c2c1,70*,25*,78*,56*,31,2,23*,19*
COCc1nn2c(N)c(C#N)cnc2c1-c1ccccc1,-7,-2,-3,-4,3,-6,·,·
Cc1nc(N/N=C/c2ccccn2)sc1C,·,80*,·,·,70*,·,90*,86*
CC1(C)CC(=O)c2sc(NC(=O)C(C)(C)C)nc2C1,-40,-4,-5,8,8,0,·,·
CCc1ccc(C2CC(c3ccco3)=NN2S(C)(=O)=O)cc1 (stereo not drawn),-30,18*,34,2,16,14,22*,13*
Cc1ccc(C(=O)Nc2ccc3c(c2)OCCO3)c(C)c1,59*,65*,85*,87*,·,34,82*,77*
CCOC(=O)C1=CCN(S(=O)(=O)c2ccccc2F)C1c1cccc(C)c1 (stereo not drawn),-42,·,2,-9,·,·,·,·
Cc1cc(-c2ccccc2)n2ncc(-c3ccccc3)c2n1,74*,22*,89*,62*,55*,1,61*,55*
Cc1ccc(C(=O)c2ccccc2C(=O)OCC(=O)NCCc2ccc(Cl)cc2Cl)cc1,6,2,20,2,-6,3,·,·
Nc1cc(N)nc(SCC(=O)NCC(=O)Nc2ccc(F)c(F)c2F)n1,-5,·,-13,3,·,·,·,·
COCCOC(=O)c1c(NC(=O)COC(=O)c2ccc(C)o2)sc(C(N)=O)c1C,20,·,-13,6,·,·,·,·
